According to PubChem BioAssay (EPA / NIEHS):
The source made the active and inactive calls. The calls were made as follows: active = hit-call score of the fitted dose curve at least 0.9, where 1 is the maximum; inactive = score below 0.9.

Columns and labels:
Settings in all cases: mRNA level, 48 h; actives raise or lower the signal
[1] = read-out: Cytochrome P450 (CYP2B6), CYP2B6 (gene 1555); assay: LTEA_HepaRG_CYP2B6: Life Technologies and Expression Analysis (LTEA) Assay for Cytochrome P450 (CYP2B6) using HepaRG (AID 2283481)
How it was run: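 Human HepaRG, 48 h dosing, 0.5% DMSO vehicle, top dose 100 uM. CYP2B6 transcript by qRT-PCR, housekeeping-normalized, bidirectional curve fit.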

[2] = read-out: Cytochrome P450 2C19 (Homo sapiens) (UniProt P33261); assay: LTEA_HepaRG_CYP2C19: Life Technologies and Expression Analysis (LTEA) Assay for CYP2C19 using HepaRG (AID 2283482)
How it was run: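 Endpoint: CYP2C19 mRNA change, bidirectional fit vs 0.5% DMSO. Cells: HepaRG, 48 h exposure, eight-point series topping at 100 uM. Quantitation: qRT-PCR normalized to ACTB, GAPDH, POLR2A.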

[3] = read-out: CYP2C8 (gene 1558); assay: LTEA_HepaRG_CYP2C8: Life Technologies and Expression Analysis (LTEA) Assay for CYP2C8 using HepaRG (AID 2283483)
How it was run: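 HepaRG (human liver line), 48 h chemical exposure, 8-pt half-log series from 100 uM, 0.5% DMSO vehicle. Readout: CYP2C8 transcript by qRT-PCR, housekeeping-normalized. Bidirectional fit vs DMSO baseline.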

[4] = read-out: CYP2C9 (gene 1559); assay: LTEA_HepaRG_CYP2C9: Life Technologies and Expression Analysis (LTEA) Assay for CYP2C9 using HepaRG (AID 2283484)
Procedure: (§1) LTEA_HepaRG is a cell based, multiplexed-readout assay that uses HepaRG, a human liver cell line, with measurements taken at 48 hours after chemical dosing on a 96-well plate.LTEA_HepaRG_CYP2C9 is one of 102 assay component(s) measured in the LTEA HepaRG cell culture assay. It is a marker of NR mediated metabolism.Data from the assay component LTEA_HepaRG_CYP2C9 was analyzed into 1 endpoint. This assay endpoint, LTEA_HepaRG_CYP2C9, was analyzed with bidirectional fitting relative to DMSO as the negative control and baseline of activity. Using a type of inducible reporter, measures of mRNA induction for gain or loss-of-signal activity can be used to understand regulation of transcription factor activity. To generalize the intended target to other relatable targets, this assay endpoint is annotated to the cyp intended target family, where the subfamily is xenobiotic metabolism.
(§2) A total of 1060 chemcials from the ToxCast library were tested in eight-point concentration-response experiments. Cell culture and cytotoxicity assays were conducted at Thermo Fisher Scientific's Custom Services facility (Madison, WI). […] Fluidigm's 96.96 Dynamic ArrayTM (Fluidigm, Amsterdam, the Netherlands) technology was used for gene expression analyses by quantitative reverse transcription polymerase chain reaction (qRT-PCR, performed by Quintiles/Expression Analysis, Durham, NC)89. […]

[5] = read-out: CYP2E1 (gene 1571); assay: LTEA_HepaRG_CYP2E1: Life Technologies and Expression Analysis (LTEA) Assay for CYP2E1 using HepaRG (AID 2283485)
Procedure: as §1, with “plate.LTEA_HepaRG_CYP2E1” for “plate.LTEA_HepaRG_CYP2C9”, “LTEA_HepaRG_CYP2E1” for “LTEA_HepaRG_CYP2C9”, “LTEA_HepaRG_CYP2E1,” for “LTEA_HepaRG_CYP2C9,”
as §2

[6] = read-out: CYP4A11 (gene 1579); assay: LTEA_HepaRG_CYP4A11: Life Technologies and Expression Analysis (LTEA) Assay for CYP4A11 using HepaRG (AID 2283486)
How it was run: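 Human hepatic HepaRG cultures receive duplicate 48 h exposures across a concentration-response series topping at 100 uM. Expression changes in CYP4A11 are measured by qRT-PCR relative to DMSO controls.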

[7] = read-out: Cytochrome P450 3A4 (Homo sapiens) (UniProt P08684); assay: LTEA_HepaRG_CYP3A4: Life Technologies and Expression Analysis (LTEA) Assay for CYP3A4 using HepaRG (AID 2283487)
How it was run: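 CYP3A4 transcript measured by TaqMan qRT-PCR and normalized to three housekeeping genes after 48 h chemical exposure of human HepaRG cells. Top concentration 100 uM, half-log steps, 0.5% DMSO vehicle; gain or loss fitted against DMSO baseline.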

[8] = read-out: DNA damage-inducible transcript 3 (DDIT3), DDIT3 (gene 1649); assay: LTEA_HepaRG_DDIT3: Life Technologies and Expression Analysis (LTEA) Assay for DNA damage-inducible transcript 3 (DDIT3) using HepaRG (AID 2283488)
How it was run: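 Eight-point concentration-response (100 uM highest, half-log dilutions) in HepaRG, 48 h, duplicate wells. Endpoint: qRT-PCR mRNA, normalized (ACTB, GAPDH, POLR2A), bidirectional fitting with DMSO as baseline.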

[9] = read-out: Pro-epidermal growth factor (Homo sapiens) (UniProt P01133); assay: LTEA_HepaRG_EGF: Life Technologies and Expression Analysis (LTEA) Assay for Epidermal growth factor (EGF) using HepaRG (AID 2283489)
How it was run: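 Concentration-response mRNA assay: HepaRG cells dosed 48 h (max 100 uM, 0.5% DMSO), EGF measured by qRT-PCR and normalized to ACTB/GAPDH/POLR2A.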

[10] = read-out: Ezrin (EZR), EZR (gene 7430); assay: LTEA_HepaRG_EZR: Life Technologies and Expression Analysis (LTEA) Assay for Ezrin (EZR) using HepaRG (AID 2283491)
How it was run: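 HepaRG, 48 h chemical exposure, 8-pt half-log series from 100 uM, 0.5% DMSO vehicle, duplicates. Read-out: EZR mRNA by TaqMan qRT-PCR (Fluidigm array), housekeeping-normalized; bidirectional curve fit vs DMSO baseline.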

Measured: outcome

Cytochrome P450 2C19 (Homo sapiens), sequence (P33261 whole entry, looked up): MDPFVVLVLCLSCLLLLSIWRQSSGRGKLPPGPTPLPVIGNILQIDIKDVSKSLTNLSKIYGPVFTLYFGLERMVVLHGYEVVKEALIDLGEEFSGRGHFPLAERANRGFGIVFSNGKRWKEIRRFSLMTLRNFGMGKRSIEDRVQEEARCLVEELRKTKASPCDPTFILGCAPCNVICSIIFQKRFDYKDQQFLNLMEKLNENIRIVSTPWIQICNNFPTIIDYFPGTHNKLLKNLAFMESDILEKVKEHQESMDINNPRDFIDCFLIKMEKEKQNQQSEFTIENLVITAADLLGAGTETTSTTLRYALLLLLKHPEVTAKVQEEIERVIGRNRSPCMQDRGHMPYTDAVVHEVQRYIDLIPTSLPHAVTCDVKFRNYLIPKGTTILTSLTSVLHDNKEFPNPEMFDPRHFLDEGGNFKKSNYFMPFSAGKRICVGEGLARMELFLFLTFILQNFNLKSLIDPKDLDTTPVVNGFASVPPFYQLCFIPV
Cytochrome P450 3A4 (Homo sapiens), sequence (P08684 whole entry, looked up): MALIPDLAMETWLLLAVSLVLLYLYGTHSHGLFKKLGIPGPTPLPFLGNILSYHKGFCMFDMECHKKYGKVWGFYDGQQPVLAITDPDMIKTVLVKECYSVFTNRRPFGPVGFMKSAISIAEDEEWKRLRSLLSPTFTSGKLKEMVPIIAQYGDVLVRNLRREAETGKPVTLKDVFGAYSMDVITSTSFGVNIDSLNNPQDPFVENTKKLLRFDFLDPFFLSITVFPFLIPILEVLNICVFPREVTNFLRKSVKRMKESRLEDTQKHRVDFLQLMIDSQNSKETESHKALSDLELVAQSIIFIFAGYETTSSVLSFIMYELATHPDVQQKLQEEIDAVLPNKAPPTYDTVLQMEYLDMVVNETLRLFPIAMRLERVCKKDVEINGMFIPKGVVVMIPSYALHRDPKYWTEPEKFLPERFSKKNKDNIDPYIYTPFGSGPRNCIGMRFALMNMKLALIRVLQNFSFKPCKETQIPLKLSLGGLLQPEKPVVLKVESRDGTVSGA

O=C(O)c1ccc([N+](=O)[O-])cc1
inactive: all assays above
